Results: PubChem BioAssay AID743088 (The Scripps Research Institute Molecular Screening Center, 2013)
Unmarked numbers belong to inactive results.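 How the source made its calls: active means binding inhibited by at least 50%, or stimulated by at least 50%, shown as inhibition of -50% or lower; inactive means the rest.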

System: Phorbol Ester
Assay: radioligand displacement at 30 receptors – biochemical, Panlabs HitProfilingScreen, selectivity assay for AVPR1a antagonist project, profiling panel (AID 743088)
Conditions: 30 targets, at 10 µM, active compounds read high

With `O=C(C1CCN(c2ccc(Cl)cn2)CC1)N(CC1CC1)c1ccc(Cl)cc1` the inhibition of binding was -13%.
